# Screens (PubChem)
# IL-1B inflam inh: inhibitors of inflammasome signaling (IL-1 beta secretion). THP-1 LPS/ATP IL-1B secretion, AlphaLISA, 16 h; hits give low values. activity change, % at 57.5 µM. 4.7% of 360,000 active. AID 743279; in the data active means activity change below about -50%; inconclusive means mostly about -30% to -49%
#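 Secreted IL-1B measured by AlphaLISA bead assay after 16 h compound exposure of THP-1 cells; compounds (final up to 57.5 uM) added 1 h before LPS (250 ng/mL) and ATP (1.25 mM) stimulation; lower signal means less secretion.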
# HT1080-NT tox: kills 2HG-producing HT-1080-NT fibrosarcoma cells; HT-1080-NT fibrosarcoma viability, CellTiter-Glo ATP luminescence, 48 h; Potency, µM (titrated, usually from 46.1 µM), without a hit: at the highest dose activity, negative = less viability, hits mostly cytotoxic; 1.6% of 360,000 active;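 further: NT is the 2HG producing partner of a matched IDH1 knockdown line; potency means the concentration at half of the fitted maximal effect; 0% = DMSO-treated cells and -100% = media-only wells without cells; nearly all actives have a fitted effect of over 55% in size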
#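 Read-out is CellTiter-Glo luminescence after 10 minutes at room temperature, following 48 hours' compound treatment of HT-1080-NT cells (750 cells/well, RPMI, 5% FBS, 37 degrees C).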
# HT1080 IDH1KD tx: toxicity to HT-1080 IDH1 knockdown cells (counter line) | HT-1080 IDH1 knockdown viability, ATP luminescence, 48 h | Potency, µM (series often up to 46.1 µM), for inactives: at the highest dose activity, negative = toxicity, usual class: cytotoxic | 2% of 360,000 active;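 further: potency means the concentration at half of the fitted maximal effect; 0% = DMSO wells and -100% = cell-free medium wells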
#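 IDH1KD HT-1080 cells, 750/well, RPMI + 5% FBS; compound pinned after 2 h settling; 48 h, 37 °C; CellTiter-Glo luminescence; % activity normalised to DMSO and no-cell wells; curves fitted, classed by r2 and efficacy.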
# TDP1 cell noCPT: qHTS for Inhibitors of human tyrosyl-DNA phosphodiesterase 1 (TDP1): qHTS in cells in absence of CPT; DT40 Tdp1-/- hTDP1 cells, no CPT, ATP luminescence, 48 h; Potency, µM (doses to about 46.2 µM), for the others: at the top dose activity change, negative = growth inhibition, most hits filed as inhibitors; 15% of 420,000 active; AID 686978, 2013; further: potency means the concentration at half of the fitted maximal effect; nearly all actives have a fitted effect of over 55% in size
#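 Camptothecin absent (DMSO only). Human TDP1-complemented DT40 knockout cells, 400 cells/well, 37 °C for minimum 48 hr; ATP measured via CellTiter-Glo, 30 min dark incubation, luminescence.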
# DT40 TDP1 CPT: DT40-hTDP1 cell growth loss with CPT | Potency, µM (doses to about 46.2 µM), without a hit: at the top dose activity change, negative = growth inhibition, usual class: inhibitors | 12% of 420,000 active | chicken DT40 Tdp1-/-;hTDP1 cells + 20 nM CPT, ATP luminescence, 48 h | AID 686979; further: potency means the concentration at half of the fitted maximal effect; nearly all actives have a fitted effect of over 55% in size
#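 Chicken DT40 Tdp1-/- cells stably complemented with human TDP1 were seeded at 400 cells/well in medium containing 20 nM camptothecin, exposed to pin-transferred compounds, and grown at 37 °C for at least 48 hr. Viability was read as ATP luminescence.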
# Active calls of the source: *; ? = inconclusive; / = no result shown; [ ] = another dose, or the depositor's remark. The list is not random: actives were taken first. Their share in the collection is about 19%. Unless noted, the call rests on the fitted dose curve; in most records, active means well fitted curve in the direction sought with a large enough effect; inconclusive means small, poorly fitted or top-dose-only effect, or another doubt; inactive means no such curve, though single readings can be large; an effect the other way counts as inactive or inconclusive. Unless noted, on the % scale 0 is the no-effect control and ±100 the full control effect.
SMILES,IL-1B inflam inh,HT1080-NT tox,HT1080 IDH1KD tx,TDP1 cell noCPT,DT40 TDP1 CPT
O=C(CSc1nc2ccccc2c(=O)n1CCCN1CCOCC1)Nc1ccc(Br)cc1,-28.2,?,13µM*,?,?
COC(=O)c1ccc(NS(=O)(=O)c2ccc(-c3cc(C)no3)s2)cc1,20.7,-4.6%,-20.1%,?,?
CC(=O)c1ccc(NC(=O)c2nn(C)c3c2COc2ccccc2-3)cc1,/,/,/,?,14.6µM*
CCCc1cc(=O)[nH]c(SCC(=O)Nc2cc(S(=O)(=O)N3CCCCC3)ccc2C)n1,0.0,10.3µM*,14.6µM*,12.9%,-19.8%
CC(C)OC(=O)/C(=C/c1ccco1)c1ccccc1,/,16.2%,0.4%,-25.2%,-0.3%
O=C(c1ccc(F)c(F)c1)N1CCC2(CC1)NCCc1[nH]cnc12,8.6,4.3%,-1.7%,16.2%,-6.3%
Cc1cc(C)c(-n2c(SCCS(=O)(=O)c3ccc(F)cc3)n[nH]c2=O)c(C)c1,-97.1*,?,18.4µM*,23.1µM*,25.9µM*
COc1cccc(-c2ccc(NC(=O)C3CCCN(Cc4cnn(C)c4)C3)cc2)c1 (configuration not stated),20.2,?,16.4µM*,?,?
COC(=O)N1CCCCC1c1cc(C(=O)Nc2cccc3c2CCCC3)no1 (configuration not stated),8.9,-3.8%,8.8%,?,?
CCOC(=O)c1c(C)[nH]c(C)c1C(=O)CSc1nc2ccccc2n1CCC#N,0.0,-7.8%,-13.0%,-30.0%,4.0%
O=C(NCCc1ccccc1)C1CCCN(S(=O)(=O)c2cccc3nsnc23)C1 (configuration not stated),0.0,3.0%,0.6%,13µM*,?
CC(=O)c1cccc(NC(=O)Cn2nc(C)n3cccc3c2=O)c1,/,/,/,16.4µM*,-10.7%
COc1ccccc1-c1ccnc(-n2ncc(C(=O)N(C)C(C)c3ccon3)c2C2CC2)n1 (configuration not stated),/,/,/,-22.6%,-11.5%[9.04 µM]
Cc1ccc(NS(=O)(=O)c2cccc(C(=O)NC3CC3)c2)c(C)c1,-29.7,0.9%,-2.2%,-13.5%,-20.4%
COc1cccc(CN(C)CC(=O)Nc2ccccc2C(C)C)c1,-13.4,-12.0%,-4.9%,16.4µM*,?
Cc1c(Br)cccc1NC(=O)C1(C)CCN1Cc1ccc(OC(C)C)cc1 (configuration not stated),57.0,-24.9%,3.5%,?,-6.4%
COc1ccc(N(CC(=O)Nc2cc([N+](=O)[O-])ccc2C)S(C)(=O)=O)cc1OC,-5.6,-3.3%,-1.0%,-1.6%,?
COc1ccc(Cl)cc1NC(=O)NCCc1c(C)nn(C)c1C,/,/,/,16.4µM*,?
Cc1cc(C)c(-c2csc(NC(=O)C3=COCCO3)n2)cc1C,-11.5,-3.0%,-12.1%,20.6µM*,23.1µM*
CCCc1nc2ccc(Br)cn2c1Cc1cccc(Cl)c1,13.1,?,?,4.61µM*,6.51µM*
COc1ccc(CNC(=O)C2CCCN2C(=O)Nc2cccc(Cl)c2)cc1 (configuration not stated),-9.2,-0.4%,0.9%,?,-16.2%
Cc1ccc(/C(=N\O)c2oc3c(C)c4oc(=O)cc(C)c4cc3c2C)cc1,-28.6,?,23.1µM*,16.4µM*,18.4µM*
O/N=C(/CBr)c1ccc2ccccc2c1,/,/,/,-29.5%,3.4%
O=C(N/N=C/c1ccc[nH]1)c1ccccc1OCc1ccc(F)cc1,-1.3,0.0%,-0.5%,2.5%,-6.2%
COc1cc(CO)ccc1OCc1ccc(Cl)nc1,0.6,17.5%,14.1%,13.6%,7.1%
SMILES,IL-1B inflam inh,HT1080-NT tox,HT1080 IDH1KD tx,TDP1 cell noCPT,DT40 TDP1 CPT
COc1ccc(OC)c(N(CC(=O)N2CCN(c3cc(Cl)ccc3C)CC2)S(C)(=O)=O)c1,-29.3,?,?,?,14.6µM*
CNC[C@H](CC1CCCCC1)NC[C@H](CO)NCC1(c2ccccc2)CC1,-27.4,?,?,20.6µM*,?
CCOC(=O)c1cc(-c2ccc(OC)cc2)n(CCC(=O)NCc2ccccc2OC)c1C,/,/,/,?,25.9µM*
COc1ccccc1CN(C)CC(=O)Nc1ccc(Cl)cc1F,0.0,-8.9%,-6.1%,?,?
O=C(CSc1nc2[nH]c(=O)cc(O)c2s1)Nc1nncs1,-8.8,19.1%,19.7%,-15.4%,-21.3%
Cc1sc2ncn(CC(=O)N3CCN(c4ccccc4)CC3)c(=O)c2c1S(=O)(=O)N1CCC(C)CC1,/,/,/,23.1µM*,?
Cc1nc(N2CCCC2)c2nnn(Cc3ccccc3Cl)c2n1,3.6,2.1%,-0.1%,25.9µM*,13µM*
COc1ccc(Cc2noc(CN3CCN(Cc4csc(C)n4)CC3)n2)cc1OC,20.8,5.3%,3.8%,-28.5%,-1.5%
CCN(CC)C(=O)C1=C(C)N(CCC2=CCCCC2)C(=O)C(CC(=O)NC(c2ccccc2)c2ccccc2)C1 (configuration not stated),2.7,-9.9%,-7.6%,?,18.4µM*
CC(=O)Nc1cccc(C(=O)Nc2ccc(S(=O)(=O)N3CCCCC3)cc2)c1,12.9,6.8%,0.1%,14.6µM*,?
CC(=O)Nc1ccc(NC(=O)c2ccc(N(C)S(=O)(=O)c3ccc(C)cc3)cc2)cc1,-3.2,?,?,-6.1%,-9.3%
CC(C)CNC(=S)NNC(=O)c1csc2c1CCCC2,?,8.91µM*,?,?,?
COc1ccc(C(C(=O)NC(C)(C)C)N(Cc2cccnc2)C(=O)CCC(=O)Nc2cc(C)on2)cc1 (configuration not stated),6.8,8.9%,13.4%,-15.4%,8.8%
Cc1ccc(CSCCNC(=O)c2ccc(N(C)S(=O)(=O)c3ccccc3)cc2)cc1,-4.5,-9.4%,-19.3%,14.6µM*,?
Cc1cccc(NC(=O)c2ccc(S(=O)(=O)NCc3cccnc3)cc2)c1,45.9,-1.4%,-14.3%,?,1.3%
